Screening data as filed in PubChem BioAssay.
KB-V1 MDR tox: qHTS assay for MDR1-selective chemotherapeutics: Primary screen using the drug-selected MDR subline cells KB-V1; KB-V1 MDR cells viability, CellTiter-Glo, 72 h; Potency, µM (doses to about 46.1 µM), most hits filed as cytotoxic; 3.4% of 400,000 active; also: % is scaled to controls: 0 for no effect and ±100 for the full control effect; nearly all actives have a fitted effect of over 60% in size
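Cells of the MDR subline KB-V1 are plated, dosed with compound at multiple concentrations, and incubated 72 h at 37 degrees C; CellTiter-Glo is then added and luminescence read after 10 min.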
MCF10A rerep: A quantitative high throughput screen for small molecules that induce DNA re-replication in MCF 10a normal breast cells; MCF 10A DNA re-replication, Hoechst nuclear intensity, 48 h; Potency, µM (titrated, usually from 46.1 µM), for the others: top-dose activity, positive = re-replication, actives largely listed as activators; 2.9% of 350,000 active; AID 624296, 2012; also: % of control where 0% means no effect; nearly all actives have a fitted effect of over 50% in size
HT1080NT lethal: qHTS for induction of synthetic lethality in tumor cells producing 2HG: qHTS for the HT-1080-NT fibrosarcoma cell line | HT-1080-NT fibrosarcoma viability, CellTiter-Glo ATP luminescence, 48 h | Potency, µM (series often up to 46.1 µM), without a hit: top-dose activity, negative = less viability, usual class: cytotoxic | 1.6% of 360,000 active;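 also: NT is the 2HG producing partner of a matched IDH1 knockdown line; 0% = DMSO-treated cells and -100% = media-only wells without cells; nearly all actives have a fitted effect of over 55% in size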
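HT-1080-NT fibrosarcoma cells (2HG-overproducing), 750 cells/well in RPMI with 5% FBS, dosed after 2 h and incubated 48 h at 37C. CellTiter-Glo luminescence normalized to DMSO and no-cell wells; concentration-response curves fitted and classed.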
KB-3-1 tox: qHTS assay for MDR1-selective chemotherapeutics: Primary screen using the parental adenocarcinoma cell KB-3-1; 1.4% of 400,000 active; Potency, µM (doses to about 46.1 µM), most hits filed as cytotoxic; AID 1347075, 2019; KB-3-1 viability, CellTiter-Glo ATP luminescence, 72 h; also: % is scaled to controls: 0 for no effect and ±100 for the full control effect; nearly all actives have a fitted effect of over 60% in size
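KB-3-1 parental drug-naive adenocarcinoma cells in DMEM/10% FBS, incubated 72 h at 37 C with pin-transferred compounds across a concentration series. Viability by CellTiter-Glo luminescence; concentration-response curves fitted after normalization.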
HT1080 IDH1KD tx: qHTS for induction of synthetic lethality in tumor cells producing 2HG: qHTS for the HT-1080-IDH1KD cell line; HT-1080 IDH1 knockdown viability, ATP luminescence, 48 h; Potency, µM (titrated, usually from 46.1 µM), for inactives: top-dose activity, negative = toxicity, usual class: cytotoxic; 2% of 360,000 active; AID 686971, 2013;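 also: 0% = DMSO wells and -100% = cell-free medium wells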
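Assay cells: HT-1080 with IDH1 knockdown, 750 per well, RPMI/5% FBS. Exposure: 48 h at 37 °C following 2 h pre-incubation. Read: CellTiter-Glo luminescence; fitted concentration-response, curve class assigned.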
SW480 rereplic: A quantitative high throughput screen for small molecules that induce DNA re-replication in SW480 colon adenocarcinoma cells; SW480 DNA re-replication, Hoechst DNA content imaging, 48 h; Potency, µM (series often up to 46.1 µM), inactives show at the top dose re-replication activation, hits mostly activators; 1.8% of 340,000 active; also: % of control where 0% means no effect; nearly all actives have a fitted effect of over 55% in size
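250 cells/well; 23 nL cpd via pin tool; 48 hr, 37 C, 5% CO2; Hoechst 40 min; imager read of total nuclear intensity, ex 405/em 500-530 nm.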
An asterisk follows results filed as active. A selection: hits, their analogues and other compounds. The true share with any hit is near 7.9%. Calls follow the shape of the dose curve; as a rule, active = well fitted curve in the direction sought with a large enough effect; inconclusive = small, poorly fitted or top-dose-only effect, or another doubt; inactive = no such curve, though single readings can be large; an effect the other way counts as inactive or inconclusive. Potency is read from the fitted curve at half-maximal effect.

What do the screens show for `COc1ccc(-c2ccc3oc(-c4ccc(OC)cc4)c(C#CCO)c3c2)cc1`?
KB-V1 MDR tox: inactive; MCF10A rerep: inconclusive; HT1080NT lethal: 21µM*; KB-3-1 tox: inactive; HT1080 IDH1KD tx: 16µM*; SW480 rereplic: 26µM*

What do the screens show for `NC(CS)C(=O)O` (stereo unspecified)?
KB-V1 MDR tox: inactive; MCF10A rerep: -7%; KB-3-1 tox: inconclusive; SW480 rereplic: -2%

Results for Oc1ccccc1N=Cc1c(O)ccc2ccccc12 ?
KB-V1 MDR tox: inactive; MCF10A rerep: inconclusive; HT1080NT lethal: inconclusive; KB-3-1 tox: inactive; HT1080 IDH1KD tx: 18µM*; SW480 rereplic: 17%

How did COCCn1c(C)cc(C(=O)COC(=O)c2[nH]c(C)c(C(C)=O)c2C)c1C do in these assays?
KB-V1 MDR tox: 4.1µM*; MCF10A rerep: 0%; HT1080NT lethal: -11%; KB-3-1 tox: inconclusive; HT1080 IDH1KD tx: inconclusive; SW480 rereplic: -10%

Results for CC(=O)Nc1cc(-c2cccc(C(=O)NCCN(C)C)c2)cn2c(-c3ccc(F)c(Cl)c3)cnc12 ?
KB-V1 MDR tox: inactive; HT1080NT lethal: 16µM*; KB-3-1 tox: inactive; HT1080 IDH1KD tx: 21µM*

What do the screens show for `CCCC1O[C@@H]2C[C@H]3[C@@H]4CCC5=CC(=O)C=C[C@]5(C)[C@H]4[C@@H](O)C[C@]3(C)[C@]2(C(=O)CO)O1` (stereo partly specified)?
KB-V1 MDR tox: inactive; MCF10A rerep: 5%; HT1080NT lethal: -3%; KB-3-1 tox: inactive; HT1080 IDH1KD tx: 9%; SW480 rereplic: -27%

Results for CC(=O)N1CCN(c2ccc(NCc3ccc(-c4cccc(Cl)c4)o3)cc2)CC1 ?
KB-V1 MDR tox: inactive; MCF10A rerep: 21µM*; KB-3-1 tox: inactive; SW480 rereplic: inconclusive

What do the screens show for `COc1ccc(C2CC(O)(c3ccccc3)Oc3cc(OC)cc(OC)c32)cc1` (stereo unspecified)?
KB-V1 MDR tox: inactive; MCF10A rerep: 21µM*; HT1080NT lethal: -5%; KB-3-1 tox: inconclusive; HT1080 IDH1KD tx: -1%; SW480 rereplic: -4%

What do the screens show for `Cc1cccc(-n2c(SCC(=O)Nc3ncc(Cl)cc3Cl)nc3ccccc32)c1`?
KB-V1 MDR tox: inconclusive; MCF10A rerep: 15%; HT1080NT lethal: inconclusive; KB-3-1 tox: 2.9µM*; HT1080 IDH1KD tx: inconclusive; SW480 rereplic: inconclusive

How did S=C(NCCc1ccccc1)N1CCN(C(=S)NCCc2ccccc2)CC1 do in these assays?
KB-V1 MDR tox: inactive; MCF10A rerep: 4%; HT1080NT lethal: 0%; KB-3-1 tox: inactive; HT1080 IDH1KD tx: 1%; SW480 rereplic: 3%

How did COc1cc2c(=O)n(Cc3ccccc3)c(=O)n(CC(=O)NCC3CCCO3)c2cc1OC (stereo unspecified) do in these assays?
KB-V1 MDR tox: 21µM*; MCF10A rerep: -2%; HT1080NT lethal: 5%; KB-3-1 tox: inactive; HT1080 IDH1KD tx: 12%; SW480 rereplic: -3%

Results for CC1CCC(C(C)C)C(OC(=O)COC(=O)c2cccn2C)C1 (stereo unspecified) ?
KB-V1 MDR tox: inactive; MCF10A rerep: inconclusive; HT1080NT lethal: 10%; KB-3-1 tox: inactive; HT1080 IDH1KD tx: 1%; SW480 rereplic: -4%

How did COCCNC(=O)C1(C)CCCN(CCSc2ccccc2)C1 (stereo unspecified) do in these assays?
KB-V1 MDR tox: inactive; HT1080NT lethal: 9%; KB-3-1 tox: inactive; HT1080 IDH1KD tx: inconclusive

How did COc1ccc(OCC(O)CN2CCN(c3ccccc3)CC2)cc1 (stereo unspecified) do in these assays?
KB-V1 MDR tox: inactive; MCF10A rerep: 4%; HT1080NT lethal: 17%; KB-3-1 tox: inactive; HT1080 IDH1KD tx: 10%; SW480 rereplic: 2%

How did CCC(=O)Nc1nnc(SCC(=O)Nc2ccc3c(c2)OCCO3)s1 do in these assays?
KB-V1 MDR tox: inactive; MCF10A rerep: inconclusive; HT1080NT lethal: -16%; KB-3-1 tox: inconclusive; HT1080 IDH1KD tx: inconclusive; SW480 rereplic: -20%

How did CCOCCCNc1nc2nc3ccc(C)cn3c(=O)c2cc1C(=O)NCC1CCCO1 (stereo unspecified) do in these assays?
KB-V1 MDR tox: inactive; MCF10A rerep: 10µM*; HT1080NT lethal: 24%; KB-3-1 tox: inactive; HT1080 IDH1KD tx: 8%; SW480 rereplic: 9.2µM*

Results for CC1=C(C(=O)NCc2ccccc2F)C2(CCCCC2)OC1=O ?
KB-V1 MDR tox: inactive; KB-3-1 tox: inactive

What do the screens show for `CCn1c(C(=O)NCc2ccccn2)cc2sccc21`?
KB-V1 MDR tox: 15µM*; MCF10A rerep: 10%; HT1080NT lethal: 19%; KB-3-1 tox: inactive; HT1080 IDH1KD tx: 3%; SW480 rereplic: -6%

How did O=C(N/N=C/c1ccc([N+](=O)[O-])o1)C(O)c1ccccc1 (stereo unspecified) do in these assays?
KB-V1 MDR tox: inactive; MCF10A rerep: 12µM*; HT1080NT lethal: inconclusive; KB-3-1 tox: inconclusive; HT1080 IDH1KD tx: -27%; SW480 rereplic: inconclusive

Results for COc1ccc(OC)c(CNC(=O)C2CCC(=O)N2C(C)C)c1 (stereo unspecified) ?
KB-V1 MDR tox: inactive; MCF10A rerep: 0%; HT1080NT lethal: 21%; KB-3-1 tox: inactive; HT1080 IDH1KD tx: 13%; SW480 rereplic: -3%

How did CCOc1ccccc1CN1CCCC(C(=O)Nc2cccc(-n3cccn3)c2)C1 (stereo unspecified) do in these assays?
KB-V1 MDR tox: inactive; MCF10A rerep: 2%; HT1080NT lethal: 23µM*; KB-3-1 tox: inconclusive; HT1080 IDH1KD tx: 23µM*; SW480 rereplic: -2%

What do the screens show for `CCOC(=O)Cc1nnc2c(Nc3ccc(Cl)cc3)nc3nonc3n12`?
KB-V1 MDR tox: inconclusive; MCF10A rerep: 13µM*; HT1080NT lethal: inconclusive; KB-3-1 tox: inconclusive; HT1080 IDH1KD tx: 9.2µM*; SW480 rereplic: 10%

How did COc1ccccc1N=C1NC(=O)/C(=C/c2ccc(N(C)C)cc2)S1 do in these assays?
KB-V1 MDR tox: 7.3µM*; MCF10A rerep: 9.2µM*; HT1080NT lethal: 7.3µM*; KB-3-1 tox: 10µM*; HT1080 IDH1KD tx: 3.3µM*; SW480 rereplic: 4.1µM*

Results for Cc1nc2ccccc2c(=O)n1NC(=O)c1c(O)c2c(n(CC(C)C)c1=O)CCCC2 ?
KB-V1 MDR tox: inconclusive; MCF10A rerep: inconclusive; HT1080NT lethal: 20µM*; KB-3-1 tox: inconclusive; HT1080 IDH1KD tx: inconclusive; SW480 rereplic: inconclusive
